Experimental data from the supplement of paper PMC4466140.

Each binder was assayed against AgAbp1 (assay: SPOT peptide array binding signal intensity (averaged, normalized) (arbitrary units (background-subtracted, floor 0; scale differs between SH3 domains)); higher = stronger binding of the SH3 domain to the peptide).
Method in brief: (§1)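 Binding signal refers to normalized, background-subtracted spot intensity averaged over replicates, expressed in arbitrary units that differ between domains. GST-fused SH3 domains from four yeast species were incubated at 10 μg/ml overnight at 4°C on cellulose membranes of synthetic 15-mer peptides with cysteines replaced by serines. Bound protein was detected with anti-GST antibody, an HRP anti-mouse secondary and luminol, and quantified with Genespotter.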
With LRIKRKPVQTFFEFI the “SPOT peptide array binding signal intensity” value was 76.

The binders below were run against AgBbc1 in the same assay as above.
Method in brief: as §1
LRIKRKPVQTFFEFI was tested, and the “SPOT peptide array binding signal intensity” value was 24.2.

These binders were tested against AgBem1-D1 in the same assay as above.
Method in brief: as §1
With LRIKRKPVQTFFEFI the “SPOT peptide array binding signal intensity” value was 212.

The binders below were run against AgBzz1-D1 in the same assay as above.
Method in brief: as §1
With LRIKRKPVQTFFEFI the “SPOT peptide array binding signal intensity” value was 109.

These binders were tested against AgBzz1-D2 in the same assay as above.
Method in brief: as §1
For LRIKRKPVQTFFEFI, the “SPOT peptide array binding signal intensity” value was 42.

What follows are binders tested against AgCyk3 in the same assay as above.
Method in brief: as §1
For LRIKRKPVQTFFEFI, the “SPOT peptide array binding signal intensity” value was 4.

These binders were tested against AgFus1 in the same assay as above.
Method in brief: as §1
LRIKRKPVQTFFEFI was tested, and the “SPOT peptide array binding signal intensity” value was 398.

Each binder was assayed against AgHof1 in the same assay as above.
Method in brief: as §1
For LRIKRKPVQTFFEFI, the “SPOT peptide array binding signal intensity” value was 19.5.

Each binder was assayed against AgHse1 in the same assay as above.
Method in brief: as §1
In the case of LRIKRKPVQTFFEFI, the “SPOT peptide array binding signal intensity” value is reported as 960.

What follows are binders tested against AgLsb1 in the same assay as above.
Method in brief: as §1
For LRIKRKPVQTFFEFI, the “SPOT peptide array binding signal intensity” value was 1.

The binders below were run against AgLsb4 in the same assay as above.
Method in brief: as §1
For LRIKRKPVQTFFEFI, the “SPOT peptide array binding signal intensity” value was 136.

What follows are binders tested against AgMyo5 in the same assay as above.
Method in brief: as §1
With LRIKRKPVQTFFEFI the “SPOT peptide array binding signal intensity” value was 0.5.

Each binder was assayed against AgNbp2 in the same assay as above.
Method in brief: as §1
LRIKRKPVQTFFEFI was tested, and the “SPOT peptide array binding signal intensity” value was 72.

The binders below were run against AgRvs167 in the same assay as above.
Method in brief: as §1
In the case of LRIKRKPVQTFFEFI, the “SPOT peptide array binding signal intensity” value is reported as 4.33.

These binders were tested against AgSho1 in the same assay as above.
Method in brief: as §1
With LRIKRKPVQTFFEFI the “SPOT peptide array binding signal intensity” value was 49.

What follows are binders tested against AgSla1-D1-D2 in the same assay as above.
Method in brief: as §1
In the case of LRIKRKPVQTFFEFI, the “SPOT peptide array binding signal intensity” value is reported as 432.

These binders were tested against AgSla1-D3 in the same assay as above.
Method in brief: as §1
LRIKRKPVQTFFEFI was tested, and the “SPOT peptide array binding signal intensity” value was 10.5.

The binders below were run against CaAbp1-D1 in the same assay as above.
Method in brief: as §1
In the case of LRIKRKPVQTFFEFI, the “SPOT peptide array binding signal intensity” value is reported as 816.

Each binder was assayed against CaAbp1-D2 in the same assay as above.
Method in brief: as §1
LRIKRKPVQTFFEFI was tested, and the “SPOT peptide array binding signal intensity” value was 948.

The binders below were run against CaBbc1 in the same assay as above.
Method in brief: as §1
LRIKRKPVQTFFEFI was tested, and the “SPOT peptide array binding signal intensity” value was 91.2.

What follows are binders tested against CaBem1-D1 in the same assay as above.
Method in brief: as §1
In the case of LRIKRKPVQTFFEFI, the “SPOT peptide array binding signal intensity” value is reported as 16.

Each binder was assayed against CaBzz1-D1 in the same assay as above.
Method in brief: as §1
LRIKRKPVQTFFEFI was tested, and the “SPOT peptide array binding signal intensity” value was 107.

What follows are binders tested against CaBzz1-D2 in the same assay as above.
Method in brief: as §1
For LRIKRKPVQTFFEFI, the “SPOT peptide array binding signal intensity” value was 59.2.

What follows are binders tested against CaCyk3 in the same assay as above.
Method in brief: as §1
With LRIKRKPVQTFFEFI the “SPOT peptide array binding signal intensity” value was 18.

Each binder was assayed against CaFus1 in the same assay as above.
Method in brief: as §1
In the case of LRIKRKPVQTFFEFI, the “SPOT peptide array binding signal intensity” value is reported as 1010.

These binders were tested against CaHof1 in the same assay as above.
Method in brief: as §1
LRIKRKPVQTFFEFI was tested, and the “SPOT peptide array binding signal intensity” value was at most 0.

The binders below were run against CaHse1 in the same assay as above.
Method in brief: as §1
With LRIKRKPVQTFFEFI the “SPOT peptide array binding signal intensity” value was 15.

Each binder was assayed against CaLsb1 in the same assay as above.
Method in brief: as §1
For LRIKRKPVQTFFEFI, the “SPOT peptide array binding signal intensity” value was 0.5.

The binders below were run against CaLsb4 in the same assay as above.
Method in brief: as §1
With LRIKRKPVQTFFEFI the “SPOT peptide array binding signal intensity” value was 59.

Each binder was assayed against CaMyo5 in the same assay as above.
Method in brief: as §1
LRIKRKPVQTFFEFI was tested, and the “SPOT peptide array binding signal intensity” value was 14.
